Bioassay records (PubChem BioAssay)
A selection: hits, their analogues and other compounds. The true share with any hit is near 7.3%.
ELG1 genotox: inducers of genotoxicity in HEK293T ELG1-luciferase cells; HEK293T ELG1-luciferase reporter, luminescence, 16 h; Potency, µM (top dose mostly 46 µM), without a hit: top-dose activity change, positive = activation, actives largely listed as activators; 330,000 tested, 1.3% active; note: % of control where 0% means no effect; nearly all actives have a fitted effect of over 60% in size
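DMSO vehicle served as control against compound-treated ELG1-luciferase HEK293T cells; exposure lasted 16 hr at 37 °C and 5% CO2, followed by ONE-Glo luminescence detection after 30 min.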
FLuc modulator: inhibits or activates purified firefly luciferase, miR-21 counter-screen | purified FLuc, Km substrates, luminescence inhibition | Potency, µM (titrated, usually from 57.5 µM), for inactives: top-dose activity change, negative = inhibition, actives largely listed as inhibitors | 360,000 tested, 6.9% active | AID 588342;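 note: plate controls were vehicle for no effect and reference inhibitor for full effect; nearly all actives have a fitted effect of over 55% in size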
Target sequence (P08659 whole entry, looked up): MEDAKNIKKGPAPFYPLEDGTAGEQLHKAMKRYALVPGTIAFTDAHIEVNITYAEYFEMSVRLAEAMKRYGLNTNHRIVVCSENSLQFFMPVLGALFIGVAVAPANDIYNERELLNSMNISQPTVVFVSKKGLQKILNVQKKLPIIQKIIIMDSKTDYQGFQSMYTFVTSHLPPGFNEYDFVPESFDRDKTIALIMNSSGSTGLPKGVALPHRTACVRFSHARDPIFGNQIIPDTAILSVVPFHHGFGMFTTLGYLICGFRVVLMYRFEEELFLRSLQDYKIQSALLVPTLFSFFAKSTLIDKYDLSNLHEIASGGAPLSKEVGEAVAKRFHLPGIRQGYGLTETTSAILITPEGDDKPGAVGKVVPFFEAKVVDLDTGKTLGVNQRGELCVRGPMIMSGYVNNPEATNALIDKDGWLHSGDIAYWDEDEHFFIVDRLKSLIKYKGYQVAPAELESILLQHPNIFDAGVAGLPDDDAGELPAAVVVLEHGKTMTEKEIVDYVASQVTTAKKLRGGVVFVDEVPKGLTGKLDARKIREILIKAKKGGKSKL
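Biochemical qHTS of compounds, final roughly 60 µM downward over six points, against 10 nM purified firefly luciferase using Km concentrations of substrates (10 uM D-luciferin, 10 uM ATP) in Tris acetate pH 7.5 buffer; luminescence output.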
SMN2 splice enh: enhancers of SMN2 splice variant expression. 210,000 tested, 2.8% active. HEK293 SMN2-luciferase splicing reporter, luminescence, 30-36 h. AID 1458. Potency, µM (titrated, usually from 46.1 µM), inactives show at the highest dose activity change, positive = activation, hits mostly activators; note: % of control where 0% means no effect; nearly all actives have a fitted effect of over 55% in size
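HEK293 cells carry an SMN2 […]–luciferase reporter in which exon 7 inclusion puts luciferase in frame. Cells were plated 10-12 h before compound addition, then incubated 30-36 h at 37C. ONE-Glo luminescence was read; sodium butyrate at 4.5 mM final served as control.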
Rab9 prom act: activates the Rab9 promoter. Huh7 Rab9 promoter-luciferase reporter, luminescence, 24 h. Potency, µM (titrated, usually from 9.22 µM), for the others: at the highest dose activation, negative = inhibition, hits mostly activators. 320,000 tested, 2.8% active; note: % of control where 0% means no effect; nearly all actives have a fitted effect of over 60% in size
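Steps: seed 1500 Huh7 Rab9-luc cells per well, rest 2 h at 37 °C; add compound in DMSO; incubate 24 h; add luciferase reagent, 10 min ambient; read luminescence.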
KinaseGlo FLuc: blocks Kinase-Glo luciferase, a counter-screen artifact; Q27757; Kinase-Glo luciferase, ATP luminescence, 8 min; Potency, µM (series often up to 38.3 µM), inactives show top-dose activity change, negative = inhibition, hits mostly inhibitors; 200,000 tested, 0.28% active; AID 1379; note: % is set by controls: 0 for no effect and ±100 for the full control effect; nearly all actives have a fitted effect of over 60% in size
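Recombinant Kinase-Glo luciferase, 10 uM ATP (linear range), luciferin; imidazole pH 7.2 / KCl / MgCl2 / Tween / BSA buffer; 8 min RT; luminescence.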
NPC1 promoter act: activates the NPC1 promoter; 320,000 tested, 2.4% active; Huh7 NPC1 promoter luciferase reporter, 24 h; Potency, µM (series often up to 9.22 µM), for inactives: at the highest dose activation, most hits filed as activators; note: % of control where 0% means no effect; nearly all actives have a fitted effect of over 60% in size
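Luciferase expression driven by the NPC1 promoter was measured in stably transfected Huh7 cells after a 24 h compound incubation, using a luciferase reagent and a luminescence read.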
An asterisk follows results filed as active; ? = inconclusive; · = no result shown; [ ] = remark or other dose. Calls come from the whole dose curve; as a rule, active = well fitted curve in the direction sought with a large enough effect; inconclusive = small, poorly fitted or top-dose-only effect, or another doubt; inactive = no such curve, though single readings can be large; an effect the other way counts as inactive or inconclusive. Potency is the fitted concentration of half-maximal effect.

SMILES | ELG1 genotox | FLuc modulator | SMN2 splice enh | Rab9 prom act | KinaseGlo FLuc | NPC1 promoter act
Cc1cccc(/C=C(\C#N)C(=O)Nc2ccccn2)c1 | 1.9% | ? | · | 0.6% | · | -1.0%
COc1ccc(Nc2nc(C)c3ccccc3n2)cc1 | ? | -4.7%[2.3 µM] | 35.5µM* | 2.51µM* | -2.5% | ?
O=C(/C(=C\c1ccccc1)c1nc2ccccc2[nH]1)c1ccc(Cl)cc1 | ? | -2.5% | -83.6% | ? | 1.0% | 2.82µM*
COc1ccc(C(=O)Nc2ccc3c(c2)nc(CCNC(=O)c2ccco2)n3C)cc1 | 4.3% | 15.1µM* | · | 29.7% | · | 4.4%
Cc1cccc(NS(=O)(=O)c2ccc(Oc3ccccc3)cc2)n1 | -1.4% | 0.3% | -24.3% | -4.4% | -1.2% | -0.9%
CN(C)c1ccc(-c2nnc(-c3ccccc3F)o2)cc1 | ? | 1.2µM* | · | 0.447µM* | · | 0.355µM*
CCOc1nc(NCCO)nc(Nc2ccc([N+](=O)[O-])cc2)n1 | 1.1% | 0.2% | 2.6% | -5.6% | 2.7% | -3.4%
Cc1cc(C)c(OCC(=O)Nc2cccc(O)c2)cc1C | 5.17µM* | 1.51µM* | 11.5% | ? | 1.3% | 10.2%
CCOC(=O)C1CCCN(C(=S)Nc2ccc(Nc3ccccc3)cc2)C1 (stereo unspecified) | 9.2% | -7.3% | 11.2µM* | 1.41µM* | -0.1% | ?
Cc1ccc(CNC(=O)COC(=O)CSc2cc(C)c(Br)cc2C)cc1 | 2.4% | 3.7% | 9.7% | 1.0% | 3.0% | -1.9%
CCOc1ccc(S(=O)(=O)N(C)c2ccc(OCC(=O)NCc3cccnc3)cc2)cc1 | -8.7% | -1.8% | -3.6% | 1.4% | 0.7% | 0.4%
Cc1cc(C)n(-c2nc3c(c(=O)[nH]c(=O)n3C)n2CC(O)COc2ccccc2)n1 (stereo unspecified) | -0.8% | 1.3% | 8.6% | 3.4% | -0.7% | -4.0%
CC(C)C(=O)NC(=S)Nc1sc2c(c1C(N)=O)CCCC2 | ? | 9.53µM* | ? | ? | -2.0% | ?
O=C(Cc1ccccc1)NC(Nc1cccc2ccccc12)C(Cl)(Cl)Cl (stereo unspecified) | 0.6% | 3.3% | -19.4% | -3.6% | -1.6% | -3.7%
Cc1[nH]ccc(=O)c1OCC(=O)O | -0.8% | 1.7% | · | -5.5% | · | 0.8%
Cn1c(C(=O)NCc2ccccc2Cl)cc2sc(Cl)cc21 | · | ? | 28.2µM* | · | · | ·
O=c1[nH]c2ccc(NS(=O)(=O)c3ccc([N+](=O)[O-])cc3)cc2[nH]1 | -1.5% | 5.5% | · | -10.3% | · | -1.3%
C=CCc1ccc(OCCCOc2ccc(C(=O)O)cc2)c(OC)c1 | 3.4% | 10.7µM* | 14.9% | 5.3% | 0.3% | 15.3%
O=C(CN1CCN(c2ccccn2)CC1)Nc1ccc(OC(F)(F)F)cc1 | -4.6% | -0.5% | · | -4.2% | · | -0.6%
COc1cccc(C=Nc2ccc3c(c2)OCCO3)c1O | ? | 19µM* | 18.8% | -0.7% | 7.94µM* | 7.4%
CC(=O)N1c2ccc(S(=O)(=O)N3CCC(C(=O)Nc4cccc(C)n4)CC3)cc2CC1C (stereo unspecified) | 6.7% | 0.2% | · | -37.6% | · | -30.0%
COc1ccc(/C=C2\SC(N3CCCCC3)=NC2=O)cc1OC | ? | 10.7µM* | · | -4.9% | · | 0.8%
CCCCCOC(=O)CSc1nc2c(c(=O)[nH]c(=O)n2C)n1CCc1ccccc1 | -7.0% | -2.7% | 12.6% | 1.5% | -0.4% | -3.8%
O=c1c2ccccc2nc(SCc2nc3ccccc3s2)n1CCCO | ? | 13.5µM* | 14.1µM* | 2.82µM* | -6.8% | ?
O=C(Nc1cccc(-c2nc3cc(Cl)ccc3o2)c1)C1CCCO1 (stereo unspecified) | 6.5% | -8.3%[2.3 µM] | 25.1µM* | 15.5% | -1.5% | 9.2%
COc1ccccc1/C=C/c1onc(C)c1S(=O)(=O)N1CCC(C(=O)NC2CCCCCC2)CC1 | -4.5%[9.26 µM] | -0.8% | · | 4.9% | · | -6.2%
